Results reported in ChEMBL document CHEMBL3988442, “University of Dundee, Small-Polar-MMV Screening Library” (2021).

Columns and labels:
[1] = molecular target: T1, Aspartate--tRNA(Asp/Asn) ligase (Mycobacterium tuberculosis (strain ATCC 25618 / H37Rv)) (UniProt P9WFW3); assay: Assay for Asp RNA synthetase-1 from Mycobacterium tuberculosis; format: functional; parameters: scale not given: direction of the effect not stated beside the values; details: 30 µM; further: in the data most compounds retested in dose-response had high values
T1 sequence (whole entry): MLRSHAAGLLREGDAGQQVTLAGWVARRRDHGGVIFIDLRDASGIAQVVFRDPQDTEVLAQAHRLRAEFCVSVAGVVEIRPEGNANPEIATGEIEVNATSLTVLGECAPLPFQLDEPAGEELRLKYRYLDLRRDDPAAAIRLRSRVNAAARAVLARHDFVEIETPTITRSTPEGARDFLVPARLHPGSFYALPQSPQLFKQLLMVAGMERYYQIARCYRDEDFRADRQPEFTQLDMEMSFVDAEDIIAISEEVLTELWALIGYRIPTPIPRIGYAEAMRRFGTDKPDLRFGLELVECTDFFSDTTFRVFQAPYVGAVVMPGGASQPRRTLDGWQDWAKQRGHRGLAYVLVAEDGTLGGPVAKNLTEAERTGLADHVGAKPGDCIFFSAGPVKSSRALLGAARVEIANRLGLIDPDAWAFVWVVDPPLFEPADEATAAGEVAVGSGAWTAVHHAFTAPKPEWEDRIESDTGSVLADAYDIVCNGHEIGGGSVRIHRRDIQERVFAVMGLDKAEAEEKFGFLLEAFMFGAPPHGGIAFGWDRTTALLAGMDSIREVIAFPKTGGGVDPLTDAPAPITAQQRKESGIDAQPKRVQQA

[2] = molecular target: Shiga toxin 2 (Escherichia coli O157:H7) (UniProt P09385+P09386); assay: E. coli 0.157:H7 Shiga Toxin SOP - stx2 screening assay; format: functional; parameters: scale not given: direction of the effect not stated beside the values; details: 30 µM

Compound	Percent Effect [1] [%]	Percent Effect [2] [%]
COCCN(Cc1ccc(F)cc1Cl)C(=O)c1ccncc1	-5.35	12
COc1ccccc1OCc1cc(C(=O)N2CC(O)C2)n[nH]1	2.09	1.76
O=C(c1ccoc1)N1CCCn2cnc(COCC3CC3)c2C1	-5.91	-6.53
Cc1nccc([C@H]2C[C@@H]3CCN(S(=O)(=O)N(C)C)C[C@H]3O2)n1	1.71	6.66
O=C(NCc1cc[nH]n1)NCC(c1ccc(F)cc1)N1CCOCC1 (configuration not stated)	-0.433	-14.2
Cc1ccc(C2CCCCCN2Cc2cn(C)nc2C)s1 (configuration not stated)	-2.17	-71.3
Cn1cc(C(=O)NC[C@@H]2OC[C@H]3CN(Cc4ccco4)CC[C@H]32)cn1	-0.729	-33.5
COc1ccc(C2CC(=O)Oc3cc(C)[nH]c(=O)c32)cc1 (configuration not stated)	0.232	-8.78
CCC(C)N(C)S(=O)(=O)c1ccc(CCNC(C)=O)s1 (configuration not stated)	0.0557	-17
Cc1nc(O)c2nnn(C[C@H]3CCCN3C(=O)c3cccc(F)c3)c2n1	2.16	-4.92
Cc1noc(C)c1C1CCCN1C(=O)CN1CC2(CCNCC2)OC1=O (configuration not stated)	-0.658	-21
COc1ccc(C(=O)N(C)Cc2cccc(C#N)c2)c(OC)c1OC	-1.51	30.3
COCC(=O)N1CCO[C@H]2[C@H](OC)CC[C@@H]21	9.03	2.73
CNC(=O)CSc1cnn(CC(=O)Nc2cccc(Cl)c2C)c(=O)c1Cl	-5.35	-8.91
Cn1cc(CN2CCC3(C2)CN(Cc2ccsc2)C3)cn1	1.9	-10.4
CC(C)n1[nH]c(=O)c2c1NC(=O)CC2c1cccnc1 (configuration not stated)	-1.05	-6.55
CC(=O)N1CCN(C(=O)NCc2csc(Br)c2)CC1	0.204	5.42
O=C(CCCOc1ccc(F)cc1F)N1CCCC1Cn1cccn1 (configuration not stated)	-7.61	17.6
CCOCCn1nc(C)cc1C(=O)N1CC[C@](C)(O)[C@H](C)C1	-4.03	4.67
CN(C)c1cc(C(=O)N2CCN(c3cnccn3)CC2)ccn1	-1.5	3.8
Cn1cnc(S(=O)(=O)NCCCN2CCCCCC2)c1Cl	1.4	18.1
O=C(c1ccc(C(F)(F)F)nc1)N1CCCC(n2cncn2)C1 (configuration not stated)	-4.88	-8.71
Cc1ccc(C(=O)Nc2cn[nH]c2)cn1	1.01	15.1

Compound	Percent Effect [1] [%]	Percent Effect [2] [%]
NC(=O)c1cnn2c1NCC(CNCCc1ccco1)C2 (configuration not stated)	0.367	26.6
Cc1cc(C(=O)NCCN2CCCC(C)C2)nn1C (configuration not stated)	-4.16	11.8
COc1cccc(CN(C)Cc2cccc(C#N)c2)c1OC	-1.23	14.1
O=C(NCCNc1ncccn1)C1CCN(c2ncccn2)CC1	-0.874	5.72
CCc1cc(C(=O)N2CCC(Nc3ccc(C)nn3)CC2)sc1C	-2.1	-27.9
Cc1nc(C2CCCN2C(=O)c2cnns2)no1 (configuration not stated)	-4.19	27.5
CN(C)C(=O)N1CCN(Cc2cnn(C)c2)CC2(CNC(=O)C2)C1 (configuration not stated)	2.15	-5.82
COc1cccc(C(=O)NS(=O)(=O)c2cccc(C#N)c2)c1OC	0.0291	2.55
O=C1[C@H]2CN(Cc3nccs3)C[C@H]2CN1c1ccsc1	5	1.38
Cc1ccc2cnn(CCC(=O)NCc3c(C)nn(C)c3C)c2c1	8.17	-18.4
c1ccc(-c2nnc(CNCCn3cccn3)o2)cc1	-5.08	0.764
O=C(NC1CC1)[C@@H]1CCO[C@@H]2CCN(C3CCOCC3)C[C@H]21	5.8	-34.3
Cc1nccc(-c2cccc(NCC(=O)N3CCc4sccc4C3)c2)n1	-0.955	8.31
N#Cc1ccccc1CN1C[C@@H]2CC[C@H](C1)N(Cc1cscn1)C2=O	-3.02	3.66
O=C(NC1CCCC1)[C@@H]1CN(Cc2nccs2)C[C@H]2OCC[C@H]21	4.4	-7.97
CCSc1ccc(C(=O)Nc2c(C)nn(C(C)C)c2C)cn1	-2.39	-37.7
Cc1nc(C(=O)N2CCC(Nc3cccnn3)CC2)cs1	-7.35	-19.2
c1ccc(OCCCN2CCN(c3ccc4nncn4n3)CC2)cc1	-0.637	-81.9
O=C(NCCNc1ncccn1)C1CCN(C(=O)C2CC2)CC1	1.89	14.1
Cn1nnc2c1CCN(Cc1ccccc1)C2COCC1CC1 (configuration not stated)	2.13	-19.5
O=C1CCCCN1c1cccc(CNC2CCCC2)c1	-0.259	18
COc1ccc(C)cc1CN(C)Cc1nc2c(cnn2C)c(=O)[nH]1	1.01	46.7
COCc1ccc(CNC(=O)C2=NN(c3ccccc3)C(=O)CN2)cc1	16.6	-18.1
